Test results reported in PubChem BioAssay AID720540 (National Center for Advancing Translational Sciences (NCATS), 2013).
About 460 (35%) of roughly 1,300 compounds were called active. Roughly 39% stayed inconclusive and do not appear here. Calls follow the shape of the dose curve; as a rule, active = well fitted inhibition curve with a large enough effect; inconclusive = small, poorly fitted or top-dose-only effect; inactive = flat fitted curve, though single readings scatter. The list shows a part of the results.

Each compound was assayed against Protein phosphatase EYA2 (Homo sapiens) (UniProt O00167) (assay: qHTS for Inhibitors of the Phosphatase Activity of Eya2: Confirmatory Assay for Cherry-picked Compounds). Details: purified EYA2 phosphatase activity, qHTS confirmation; series mostly up to 46.1 µM; activity change, negative = inhibition: at the top concentration.
Chain of Protein phosphatase EYA2 (Homo sapiens) (O00167 whole entry, looked up): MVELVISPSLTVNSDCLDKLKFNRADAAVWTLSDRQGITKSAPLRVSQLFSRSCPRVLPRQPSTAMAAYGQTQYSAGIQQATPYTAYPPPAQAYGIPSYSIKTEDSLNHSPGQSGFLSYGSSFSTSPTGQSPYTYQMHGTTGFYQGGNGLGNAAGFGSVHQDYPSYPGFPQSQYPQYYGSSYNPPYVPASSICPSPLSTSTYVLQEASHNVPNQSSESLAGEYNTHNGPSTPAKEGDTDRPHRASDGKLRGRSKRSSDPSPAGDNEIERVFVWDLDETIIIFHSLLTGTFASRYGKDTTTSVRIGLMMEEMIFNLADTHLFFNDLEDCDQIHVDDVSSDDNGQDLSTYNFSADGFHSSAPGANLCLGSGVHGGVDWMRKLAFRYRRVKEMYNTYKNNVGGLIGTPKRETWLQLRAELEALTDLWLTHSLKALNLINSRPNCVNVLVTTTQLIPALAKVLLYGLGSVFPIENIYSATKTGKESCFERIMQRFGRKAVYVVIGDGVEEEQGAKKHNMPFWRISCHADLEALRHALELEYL
Procedure, shortened: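 Eya2 (0.2 uM working solution) preincubated 10 min at room temperature with compound in pH 7.5 HEPES buffer with MgCl2, BSA, DTT. OMFP added (50 uM working solution), 10 min more; fluorescence 485/525 nm, normalized to EGTA and DMSO.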
Also: nearly all actives have a fitted effect of over 65% in size.
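For activity change, negative = inhibition in this document: 0% = DMSO wells and -100% = EGTA control giving full inhibition.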
Potency is read from the fitted curve at half-maximal effect.

Compound	activity change, negative = inhibition	Potency
CNC(=O)c1cc2c(cn1)[nH]c1ccccc12	-20.3% (inactive)	
N#C/C(=C\c1ccc(OC(=O)c2ccccn2)cc1)C(N)=O		16.9 µM (active)
O=C1/C(=C/C=C/c2ccco2)SC(=S)N1NS(=O)(=O)c1ccccc1		7.57 µM (active)
CC(=O)Oc1ccc(C(=O)OCC(=O)c2c(N)n(C)c(=O)n(C)c2=O)cc1OC(C)=O		4.78 µM (active)
CN(C)S(=O)(=O)c1cccc(NC(=O)COc2ccccc2C(=O)Nc2ccccc2)c1		13.5 µM (active)
O=[N+]([O-])c1ccc(/C=C2\C=Cc3ccccc32)cc1		4.78 µM (active)
CCN1C(=O)c2cccc3c(S(=O)(=O)N(C(C)=O)c4ccc(OC(C)=O)cc4)ccc1c23		15.1 µM (active)
COc1ccc(N2CCN(C(=O)c3cc(-c4cc(OC)ccc4OC)nc4ccccc34)CC2)cc1		16.9 µM (active)
O=C(CCn1c(=O)oc2ccccc21)NCc1ccc2c(c1)OCO2	-2.46% (inactive)	
COc1ccccc1CNC(=O)CSc1ccc(-c2ccccn2)nn1		12 µM (active)
COc1cc(N)c(Cl)cc1C(=O)N[C@H]1CCN(CCCOc2ccc(F)cc2)C[C@H]1OC	-13.7% (inactive)	
Oc1c(Br)cc(Br)cc1CNc1cccc2cccnc12		7.57 µM (active)
CCOC(=O)CNC(=O)C1CCCN(c2ncccn2)C1 (stereo not given)	0.81% (inactive)	
CCN(CC)CCNC(=O)c1ccc(N)cc1	-4.89% (inactive)	
COCCN(Cc1cc2cc3c(cc2nc1Cl)OCO3)C(=O)Nc1ccc(OC)cc1	-8.91% (inactive)	
COc1cccc2c1C(=O)/C(=C/c1ccc(N(C)C)cc1)C2		4.26 µM (active)
COc1ccccc1NC(=O)C1=C(C)NC2=C(C(=O)CC(c3ccc(OC)c(OC)c3)C2)C1c1coc2ccccc2c1=O (stereo not given)		21.3 µM (active)
O=C(Nc1ccc(F)cc1)c1nc[nH]c1C(=O)O		15.1 µM (active)
O=c1c(CO)cc(CO)cc(CO)c1O		5.36 µM (active)
COc1ccc(S(=O)(=O)N2CCN(C(=O)c3cc4c(s3)CCC4)CC2)cc1	-25.3% (inactive)	

Compound	activity change, negative = inhibition	Potency
CN(C)C1=C2C=CC=CC2/C(=C2/C=Cc3ccccc32)C=C1 (stereo not given)		8.49 µM (active)
O=C(Nc1ccc(S(=O)(=O)Nc2cnc3ccccc3n2)cc1)c1ccc(Cl)c([N+](=O)[O-])c1		16.9 µM (active)
CNc1ccc(C=C2C=Cc3ccccc32)cc1		15.1 µM (active)
NC(N)=Nc1nc2cc([N+](=O)[O-])ccc2o1	-25% (inactive)	
CCOC(=O)c1ncccc1NC(=O)CC(=O)Nc1cccnc1C(=O)OCC		3.79 µM (active)
CCC(C)C(CO)NC(=O)/C=C/[C@H]1O[C@@H](n2cnc3c(NC(=O)c4ccccc4)ncnc32)[C@H](O)[C@@H]1O (stereo not given in full)	-4.92% (inactive)	
COc1cc(CNCc2ccc(OC)cc2OC)cc(OC)c1	-15.2% (inactive)	
Cc1cnc2ccc(I)cc2c1/C=C/c1ccc(N(C)C)cc1		7.57 µM (active)
COC(=O)c1ccc(NC(=O)c2ccc3c(c2)C(=O)N(Cc2cccnc2)C3=O)cc1	-19.5% (inactive)	
O=C(COC(=O)c1cc(=O)[nH]c2ccccc12)Nc1cccc(S(=O)(=O)N2CCOCC2)c1	-29.9% (inactive)	
COc1ccc(-c2cc(C3CCNCC3)[nH]n2)cc1	-8.52% (inactive)	
CN(C)c1ccc(/C=C2\C(=O)/C(=C/c3ccc(N(C)C)cc3)c3ccccc32)cc1		4.26 µM (active)
COc1ccc(NC(=O)c2ccc(COc3ccccc3)o2)c(OC)c1	-18.8% (inactive)	
N#C/C(=C\c1ccc(-c2ccc(C(=O)O)cc2)o1)C(=O)Nc1ccc(F)cc1		16.9 µM (active)
O=C(/C=C/c1ccccc1)Oc1cccc2cccnc12		6.75 µM (active)
CN(C)c1ccc(C(=C2C=CC(=[N+](C)C)C=C2)c2ccc(N(C)C)cc2)cc1		6.01 µM (active)
O=C(O)c1ccccc1-c1ccccc1C(=O)Nc1ccc2c(c1)[nH]c(=O)c1ccccc12		7.57 µM (active)
CC(=O)Nc1ccc(OC(=O)c2cc3cc(Br)ccc3oc2=O)cc1		7.57 µM (active)
COc1cc(/C=C2\SC(=S)N(CCC(=O)Nc3cccc(O)c3)C2=O)cc(OC)c1OC	-18.9% (inactive)	
COc1ccc(NC(=O)CSc2ccc(-c3ccccn3)nn2)cc1OC		3.79 µM (active)

Compound	activity change, negative = inhibition	Potency
O=C(Oc1ccc(C(=S)N2CCOCC2)cc1Br)c1ccccc1F		16.9 µM (active)
COc1ccccc1N1CCN(/N=C/C=C\c2ccccc2[N+](=O)[O-])CC1		15.1 µM (active)
CC(=O)Nc1ccc2nc(C3CC3)n(Cc3ccc(Cl)cc3)c(=O)c2c1	-22.3% (inactive)	
N#Cc1c2nc3ccccc3nc2n2cc(NC(=O)c3ccc(F)cc3)ccc12		4.26 µM (active)
O=C(COC(=O)c1cc(-c2cccnc2)nc2ccccc12)Nc1ccc(F)cc1F	-21.4% (inactive)	
c1ccc2cc(CSCc3nc4ccccc4[nH]3)ccc2c1	-26.1% (inactive)	
Cc1ccc(OCCSc2nc3ccccc3n2CCC(=O)O)c(C(C)C)c1	-23.1% (inactive)	
O=C1/C(=C\c2cccc([N+](=O)[O-])c2O)SC(=S)N1Cc1ccccc1		6.75 µM (active)
Cn1nc(C(=O)Nc2nc3ccccc3[nH]2)c2ccccc2c1=O		16.9 µM (active)
Cc1cc(=O)n2[nH]c(Nc3cccc(Cl)c3)nc2n1	-20.9% (inactive)	
COc1cc(C(C(=O)NC2CCCCC2)N(C(=O)Cc2c[nH]c3ccccc23)c2ccc(C)cc2)cc(OC)c1OC (stereo not given)	-26.6% (inactive)	
O=C(C1CCN(c2nnc(-n3cccc3)s2)CC1)N1CCOCC1	-6.36% (inactive)	
O=C(CNC(=O)c1cccs1)OCC(=O)c1ccc(Cl)cc1	-2.28% (inactive)	
Cc1cc(NC(=O)c2cccc(N3C(=O)CCC3=O)c2)no1	-4.17% (inactive)	
O=C(NC1CCCC1)c1cc(=O)[nH]c2ccccc12	3.18% (inactive)	
CCN1CCN(c2ncnc3scc(-c4ccc(C)cc4)c23)CC1	-19% (inactive)	
COc1ccc(C(=O)Nc2cc(OC)c(NC(=O)Nc3ccccc3)cc2OC)cc1	-25.1% (inactive)	
C/C=C/c1ccc(OCCSc2nc(C)cc(=O)[nH]2)c(OC)c1		13.5 µM (active)
O=C(CC1(O)C(=O)Nc2ccccc21)c1ccccc1 (stereo not given)	0.66% (inactive)	
Nc1ccc2c(c1Cl)C(=O)c1ccc(N)c(Cl)c1C2=O		3.01 µM (active)
